From PubChem
Most compounds without a hit are left out; they make up all but 18% or so of the library.
DT40 TDP1 CPT = growth inhibition of DT40 Tdp1-/-;hTDP1 cells with camptothecin (screen for TDP1 inhibitors) | chicken DT40 Tdp1-/-;hTDP1 cells + 20 nM CPT, ATP luminescence, 48 h | Potency, µM (doses to about 46.2 µM), most hits filed as inhibitors | AID 686979 | 420,000 compounds, 12% hits; note: nearly all actives have a fitted effect of over 55% in size
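Chicken DT40 Tdp1-/- cells stably complemented with human TDP1 were seeded at 400 cells/well in medium containing 20 nM camptothecin, exposed to pin-transferred compounds, and grown at 37 °C for at least 48 hr. Viability was read as ATP luminescence.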
HepG2 viability = HepG2 cytotoxicity, counter-screen for TGF-b inhibitors; Potency, µM (titrated, usually from 46.1 µM), actives largely listed as cytotoxic; HepG2 CAGA-GFP viability, ATP luminescence, 18 h; 410,000 compounds, 0.76% hits; AID 588856
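HepG2 CAGA-GFP cells (1000/well, DMEM with 1% FBS) received compound, then TGF-beta at 500 pg/mL final, and were incubated 18 hours at 37 degrees C. Viability was read by CellTiter-Glo luminescence. Media-only wells were set as complete cell-killing and DMSO as no toxicity.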
TDP1 cell noCPT = qHTS for Inhibitors of human tyrosyl-DNA phosphodiesterase 1 (TDP1): qHTS in cells in absence of CPT; 420,000 compounds, 15% hits; Potency, µM (top dose mostly 46.2 µM), hits mostly inhibitors; DT40 Tdp1-/- hTDP1 cells, no CPT, ATP luminescence, 48 h; note: nearly all actives have a fitted effect of over 55% in size
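A cellular qHTS used chicken DT40 cells lacking endogenous Tdp1 but carrying stably transfected human TDP1. Compounds were applied without camptothecin, and cell growth kinetics were judged by ATP-dependent luminescence after ≥48 hr.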
TGFb SMAD3 inh = TGF-b pathway inhibition. HepG2 CAGA-GFP TGF-b/SMAD3 reporter, GFP fluorescence, 18 h; TGF-beta stimulated, 500 pg/mL final. Potency, µM (series often up to 46.1 µM), most hits filed as inhibitors. 410,000 compounds, 1.2% hits; note: nearly all actives have a fitted effect of over 65% in size
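HEPG2 CAGA-GFP reporter cells (1000/well, DMEM with 1% FBS) received compounds, then recombinant TGF-beta at 500 pg/mL final for 18 hours at 37 degrees C. Per-cell GFP summed per well was normalised to unstimulated and stimulated DMSO controls before curve fitting.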
IL-1B inflam inh = blocks inflammasome-driven IL-1 beta release | 360,000 compounds, 4.7% hits | AID 743279 | THP-1 LPS/ATP IL-1B secretion, AlphaLISA, 16 h; active compounds read low | activity change, % at 57.5 µM; in the data active = activity change below about -50%; inconclusive = mostly about -30% to -49%
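Secreted IL-1B measured by AlphaLISA bead assay after 16 h compound exposure of THP-1 cells; compounds (final up to 57.5 uM) added 1 h before LPS (250 ng/mL) and ATP (1.25 mM) stimulation; lower signal means less secretion.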
TDP1 inh = inhibitors of human tyrosyl-DNA phosphodiesterase TDP1; AID 485290; Q9NUW8; recombinant TDP1, AlphaScreen DNA substrate cleavage; 350,000 compounds, 0.28% hits; Potency, µM (doses to about 130 µM), hits mostly inhibitors; note: nearly all actives have a fitted effect of over 40% in size
Target sequence (Q9NUW8 whole entry, looked up): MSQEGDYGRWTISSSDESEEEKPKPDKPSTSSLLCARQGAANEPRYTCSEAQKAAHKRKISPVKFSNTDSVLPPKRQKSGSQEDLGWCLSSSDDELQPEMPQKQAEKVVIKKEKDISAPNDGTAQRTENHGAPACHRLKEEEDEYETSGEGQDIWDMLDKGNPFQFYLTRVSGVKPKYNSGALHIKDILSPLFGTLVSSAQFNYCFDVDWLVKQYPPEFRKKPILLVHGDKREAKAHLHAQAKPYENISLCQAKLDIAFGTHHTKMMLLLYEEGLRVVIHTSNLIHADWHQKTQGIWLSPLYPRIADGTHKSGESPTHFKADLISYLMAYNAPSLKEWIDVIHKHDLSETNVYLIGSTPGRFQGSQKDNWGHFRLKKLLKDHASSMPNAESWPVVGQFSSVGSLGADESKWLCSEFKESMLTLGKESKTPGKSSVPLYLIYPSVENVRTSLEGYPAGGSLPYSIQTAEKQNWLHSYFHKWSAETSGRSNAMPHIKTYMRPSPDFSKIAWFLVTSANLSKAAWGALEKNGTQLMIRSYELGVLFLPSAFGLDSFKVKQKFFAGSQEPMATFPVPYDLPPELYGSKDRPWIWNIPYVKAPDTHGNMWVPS
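Enzyme-compound mixtures sat 15 min at room temperature, followed by a 5 min reaction with 15 nM final substrate and 10 min with AlphaScreen beads. Recombinant human Tdp1 was used at 1 nM final.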
Hits are given with their value; i = inactive; ? = inconclusive; nt = not tested or not shown; [ ] = remark or other dose. Unless noted, calls come from the whole dose curve; as a rule, active = well fitted curve in the direction sought with a large enough effect; inconclusive = small, poorly fitted or top-dose-only effect, or another doubt; inactive = no such curve, though single readings can be large; an effect the other way counts as inactive or inconclusive.

SMILES | DT40 TDP1 CPT | HepG2 viability | TDP1 cell noCPT | TGFb SMAD3 inh | IL-1B inflam inh | TDP1 inh
COC(=O)[C@]12CCCCC=C1N(CCC1=CCCCC1)C(=O)[C@H](CC(=O)NCc1cccc(C(F)(F)F)c1)C2 | ? | nt | 23µM | nt | ? | nt
CCCCN1CC(Br)C(=O)NC1=O (stereo unspecified) | 14.6µM | i | 18.4µM | i | i | nt
O=C(Cn1ncc(Cl)c(Cl)c1=O)N1CCOCC1 | ? | i | 13µM | i | -99 | i
Cn1c(SCc2ccc(C(F)(F)F)cc2)nc2c([nH]c3ccccc32)c1=O | 9.2µM | i | 18µM | i | nt | i
CCOCCCNc1nc2c(c(=O)n(C)c(=O)n2C)n1CCCc1ccccc1 | 16µM | i | 21µM | i | i | i
O=C(O)COc1ccc(/C=N/NC(=O)Cc2ccc(Cl)cc2)cc1 | i | i | i | i | i | i
CCOc1ccc(-c2nnc(SCc3nnc(-c4ccccc4)o3)n2-c2ccccc2F)cc1 | 16µM | i | 23µM | i | i | i
COCCCNC(=O)c1[nH]c2ccccc2c1Sc1ccc(C)cc1 | i | i | i | i | nt | i
C/C(=N/NS(=O)(=O)c1ccc(C(C)(C)C)cc1)c1ccc2c(c1)OCO2 | i | i | i | i | i | i
COc1ccc(CNS(=O)(=O)NCc2ccc(C)cc2)cc1OC | ? | i | 16µM | i | i | i
O=C1OC(Nc2ccc3c(c2)OCO3)c2ccccc21 (stereo unspecified) | 22µM | i | 13µM | ? | -124 | i
CCN(CC)c1ccc(/C=N/NC(=O)c2cccc(S(=O)(=O)Nc3ccccc3OC)c2)cc1 | i | i | i | i | i | i
CCC1(C2CCN(C(=O)c3cc(C)cc(C)c3)CC2)NC(=O)N(CCc2scnc2C)C1=O (stereo unspecified) | i[9.04 µM] | nt | i | nt | nt | nt
CCOC(=O)c1ccc(NC(=O)c2ccc3c(c2)c(C)c(C)n3Cc2ccc(F)cc2)cc1 | 9.2µM | i | 8.2µM | ? | nt | i
COc1ccc(NC(=O)N2CCCC3(CCN(C(=O)c4c(C)noc4C)CC3)C2)cc1 | i | nt | i | nt | nt | nt
N#C/C(=C\c1c[nH]c2ccccc12)C(=O)NC1CCCC1 | 16µM | i | 16µM | i | i | i
CCN(CC(=O)Nc1c(F)cccc1F)C(=O)c1ccc(COc2ccccc2)o1 | i | i | i | i | i | nt
CC(=O)c1ccc2c(c1)C1C=CCC1C(c1cc3c(cc1Br)OCO3)N2 (stereo unspecified) | 3.66µM | i | 4.61µM | ? | i | i
CNC(=O)c1ccc(Nc2nnc(-c3ccc(C)c(S(=O)(=O)NCC4CCCO4)c3)c3ccccc23)cc1 (stereo unspecified) | 26µM | i | 13µM | i | ? | i
COCCn1ccc2c(OCC(=O)Nc3c(C)cc(C)cc3C)cccc2c1=O | i | i | ? | i | nt | i
O=C(c1cnn2c(C(F)(F)F)cc(-c3ccccc3)nc12)N1CCCc2ccccc21 | ? | i | i | i | i | i
CCOc1cc(C2C(C(=O)OC)=C(C)NC3=C2C(=O)c2ccccc23)cc(Cl)c1O (stereo unspecified) | ? | i | 18.4µM | ? | nt | nt
CC(=O)OC[C@@H]1CN(Cc2ccccc2)C[C@H](n2cnc3c(NC4CC4)ncnc32)O1 | i | i | i | i | i | nt
O=C(C1CC1)N1N=C(c2ccncc2)CC1(O)C(F)(F)F (stereo unspecified) | i | i | i | i | i | i
N#Cc1c(N)[nH]c(=S)c(C#N)c1-c1ccccc1 | 21µM | i | ? | i | i | i
SMILES | DT40 TDP1 CPT | HepG2 viability | TDP1 cell noCPT | TGFb SMAD3 inh | IL-1B inflam inh | TDP1 inh
Cc1cc(O)cc(C)c1NS(=O)(=O)c1ccc2ccccc2c1 | ? | i | 26µM | i | i | nt
CC(C)(C)n1nnnc1C(c1cccs1)N(Cc1ccc(Cl)cc1)CC1CCCO1 (stereo unspecified) | 20.6µM | i | 16.4µM | i | i | i
Brc1ccccc1/C=N/Nc1ccc2ccccc2n1 | ? | i | 16.4µM | i | i | i
Cc1c(Cl)cccc1NC(=O)c1ncoc1-c1ccco1 | ? | i | i | i | nt | i
CN(CCO)C(=O)c1cn(C2CCN(Cc3cccc4ccccc34)CC2)nn1 | i | nt | i | nt | nt | nt
O=C1/C(=C/c2cccnc2)SC(=S)N1c1ccc(F)cc1 | ? | i | i | i | i | i
COc1cccc2c(Nc3ccccc3C)cc(C)nc12 | 18µM | i | 13µM | ? | -101 | i
CC(C)CC1=NN(C(=O)c2cccnc2)C(O)(C(F)(F)F)C1 (stereo unspecified) | 4.1µM | i | 2.9µM | i | i | i
Cc1csc(Sc2nc3c(c(=O)[nH]c(=O)n3C)n2CCCc2ccccc2)n1 | ? | i | ? | ? | i | i
CC(C)C1C(=O)N(Cc2cn(CCC3OCCCO3)nn2)CCS(=O)(=O)N1Cc1ccc(-c2cccc(CO)c2)cc1 (stereo unspecified) | i | i | ? | i | i | nt
N#Cc1c(N)nc2c3c(sc(=N)c2c1N)NC(=O)CC3c1c(F)cccc1Cl (stereo unspecified) | ? | i | 6.51µM | i | i | i
COc1ccc(COCCN2CCN(S(=O)(=O)c3ccc(C)cc3)CCC2=O)cc1 | 21µM | i | ? | i | i | i
CCN(C[C@H]1N[C@@](Cc2ccccc2)(C(=O)OC)[C@H]2C(=O)N(C)C(=O)[C@@H]12)C(=O)COc1ccccc1 | i | i | i | i | i | i
COc1ccc(N2CC(O)(c3ccc(C)cc3)[N+]3=C2CCCC3)cc1 (stereo unspecified) | i | i | i | i | i | i
COc1ccc(C(CC(=O)N2CCCCC2)c2c(OC)cc(OC)c3ccc(=O)oc23)cc1 (stereo unspecified) | 21µM | i | ? | ? | i | i
CC(C)C1C(=O)N(Cc2cn(CCC3OCCO3)nn2)CCS(=O)(=O)N1Cc1ccc(-c2ccc(F)nc2)cc1 (stereo unspecified) | ? | i | 16µM | i | i | nt
Cc1ccccc1C(=O)Nc1ccc(C(=O)OCc2cc(=O)n3nc(C(C)C)sc3n2)cc1 | i | i | i | i | nt | i
CCOC(=O)C(CC)n1nc(C)c2c(C)n(-c3ccc(C)cc3)nc2c1=O (stereo unspecified) | 18µM | i | 16µM | nt | nt | i
S=C(NCCN1CCOCC1)Nc1cccc2ccccc12 | i | i | i | i | i | i
